Screens (PubChem)
NCOA1 inh = inhibitors of human steroid receptor coactivator 1 (SRC1); Q15788; HEK293 GAL4-SRC1 luciferase reporter, luminescence; inhibition, % at 3.6 µM; hit rate 0.12% among 360,000; AID 588354;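 active means inhibition above the campaign mean plus 3 SD, with each screening campaign given its own cutoff, cut at about 60% in these data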;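 further: 0% = DMSO treated cells and 100% = gossypol at 36 µM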
COUP-TFII inh = blocks human COUP-TFII nuclear receptor | HEK293T NGFI-A luciferase reporter, luminescence | hit rate 0.7% among 370,000 | inhibition, % at 8.6 µM | P24468;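 active means inhibition above a per-plate cutoff, mean inhibition of test wells between control levels plus 3 SD, cut at about 38% in these data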;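 further: cells cotransfected with COUP-TFII expression vector driving the NGFI-A reporter; 0% = median of COUP-TF2 test wells and 100% = reporter-only cells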
NR5A2 inv ag = NR5A2 inverse agonism in reporter assay | O00482 | HEK293T StAR-luciferase reporter, LRH-1 transfected, 24 h | inhibition, % at 3.6 µM | hit rate 0.13% among 360,000;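 active means inhibition above the mean inhibition of all tested compounds plus 3 SD, cut at about 73% in these data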;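 further: 0% = DMSO wells and 100% = reporter-only cells lacking LRH-1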
NCOA3 inh = human NCOA3 inhibition; HEK293 GAL4-SRC3 luciferase reporter, luminescence; AID 588352; inhibition, % at 3.6 µM; hit rate 0.17% among 360,000; Q9Y6Q9;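 active means inhibition above a per-campaign cutoff, the mean of all compounds plus 3 SD, cut at about 60% in these data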;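 further: 0% = DMSO-treated cells and 100% = gossypol-treated cells at 36 µM; higher means less SRC3-driven luciferase light from the GAL4 reporter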
SRC2 inh = human SRC2 (NCOA2) inhibition. HEK293 GAL4-SRC2 luciferase reporter, luminescence. hit rate 0.17% among 370,000. inhibition, % at 9 µM. Q15596;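 active means inhibition above the mean inhibition of all tested compounds plus 3 SD, set per campaign, cut at about 52% in these data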;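 further: 0% = DMSO treated cells and 100% = cells given Gossypol at 36 µM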
Starred values were filed as active, the others as inactive; · = not tested or not shown. Sampled rows, rich in hits. Any-hit rate of the full collection: about 0.84%.

SMILES | NCOA1 inh | COUP-TFII inh | NR5A2 inv ag | NCOA3 inh | SRC2 inh
COc1ccc(-n2c(C)c(C(C)=O)c3cc(OC(C)=O)ccc32)cc1 | 62.1* | 26.6 | 30.5 | 59.0 | 32.3
N=c1c2c(-c3ccccc3)c(-c3ccccc3)n(Cc3ccco3)c2ncn1CCCn1ccnc1 | 56.5 | 25.1 | 34.6 | 68.2* | -34.3
CN(c1ccccc1)S(=O)(=O)c1ccc(NC(=O)c2nc(S(C)(=O)=O)ncc2Cl)cc1 | -25.7 | -1.1 | -1.6 | -20.1 | 56.4*
O=C(Nc1sc2c(c1C(=O)O)CCCC2)c1ccc(F)cc1 | -0.1 | 0.2 | 29.6 | 43.8 | -58.4
O=c1[nH]c(=O)n([C@H]2C[C@H](O)[C@@H](CO)O2)cc1C(F)(F)F | 77.0* | 4.4 | -35.4 | 64.6* | -26.7
COc1cccc(/C=N/Nc2ncnc3c2ncn3Cc2ccccc2)c1O | 53.3 | -12.4 | 91.5* | 66.9* | 21.9
CCOC(=O)[C@@]12CCCC3=C1N(CCC3)C(=O)[C@H]2CC(=O)N1CCN(C(=O)c2ccco2)CC1 | · | -12.8 | · | · | 15.1
COc1cc(/C=C2/CC/C(=C/c3ccc(O)c(OC)c3)C2=O)ccc1O | -7.3 | -18.9 | -13.2 | -5.0 | 5.7
COCCn1c(C)cc(C2=NNC(=Nc3ccc(Cl)cc3Cl)SC2)c1C | -8.1 | -5.2 | 12.5 | 4.5 | 11.4
N#CC1CCN(c2nc(-c3ccc(Br)cc3)cs2)CC1 | · | -6.2 | · | · | ·
COc1ccc(C(=O)/C=C2\Sc3ccccc3N2C)cc1 | -115.0 | -73.0 | -116.9 | -69.2 | -47.7
Cc1ccc(/C=C2\SC(=S)N(CCCC(=O)Nc3ccccc3C(=O)O)C2=O)cc1 | 22.7 | 14.6 | 5.4 | 18.4 | 65.9*
COc1ccc(-c2nc3c(C(=O)NCCN(C)C)cccc3c3ccccc23)cc1 | -7.8 | 3.3 | -13.3 | 13.2 | -25.2
Cc1cc(C)c(NC(=O)c2ccc3c(c2)NC(=O)C(C)S3)c(C)c1 (centres undefined) | 5.2 | 4.8 | 11.3 | -1.1 | 17.1
C=CCN1C(=O)[C@@H](CC(=O)N2CCSCC2)[C@]2(C(=O)OCC)CCCCC/C=C/12 | · | -15.5 | · | · | 13.2
CN(Cc1ccccc1)C(=O)OCc1cn(Cc2ccc(C(F)(F)F)cc2)nn1 | · | 14.5 | · | · | -25.0
O=C(NCCN1CCC(Cc2ccccc2)CC1)C1CCCN(S(=O)(=O)c2ccc(Br)s2)C1 (centres undefined) | · | 32.5 | · | · | 23.4
Cc1cccc(N(Cc2ccccc2)C(=O)CCl)c1 | 2.2 | 9.5 | 33.0 | 26.2 | 60.0*
FC(F)(F)c1cc(-c2ccccc2)nc(N2CCCCC2)n1 | -24.1 | 10.7 | -2.3 | 7.9 | -8.2
CCOC(=O)CCSc1nc(C(C)(C)C)cc(C(F)(F)F)c1C#N | 10.9 | -17.0 | 1.0 | 16.9 | 69.9*
O=C1C(Nc2ccccc2)=C/C(=N/S(=O)(=O)c2cccs2)c2ccccc21 | 85.2* | · | 79.3* | 87.2* | ·
N#CC(c1cccc(Cl)c1)c1ccc2c(C(F)(F)F)cc(C(F)(F)F)nc2n1 (centres undefined) | 22.1 | -2.7 | 99.0* | 41.4 | 28.1
Cc1ccc(S(=O)(=O)/N=C2/C=C(Sc3ncn[nH]3)C(=O)c3ccccc32)cc1 | 91.3* | · | 97.1* | 93.8* | ·
CC(C)(C)OC(=O)N1Cc2ccccc2C[C@H]1C(=O)NCC(=O)Nc1ccc2c(c1)OCCO2 | 41.5 | 23.6 | 36.8 | 60.2 | 54.3*
CC(C)=CC([C@]12C[C@H](CO)N[C@@H]1Nc1ccccc12)S(=O)(=O)c1ccccc1 (some centres undefined) | · | 20.7 | · | · | ·
SMILES | NCOA1 inh | COUP-TFII inh | NR5A2 inv ag | NCOA3 inh | SRC2 inh
CC(=O)NC(c1ccc(Cl)cc1Cl)c1ccc2cccnc2c1O (centres undefined) | 40.2 | -8.7 | 88.1* | 23.3 | 23.4
CC(C)C[C@H]1COc2cc(Br)ccc2S(=O)(=O)N1Cc1cn(Cc2ccc(Cl)cc2)nn1 | · | 9.1 | · | · | -16.0
COc1ccc(N/N=C(\C#N)C(N)=O)cc1 | -0.9 | -6.2 | -3.9 | 11.4 | -8.1
S=c1[nH]nc(-c2cc(-c3ccccc3)n[nH]2)n1N=Cc1cccc(OCc2ccccc2)c1 | · | -32.5 | · | · | -31.2
O=C(c1cc(COc2cccc(C(F)(F)F)c2)on1)N1CCC(c2ccccc2)CC1 | -29.8 | -9.3 | -1.6 | 0.5 | -5.5
Cc1cccc(-c2nnc(SCC(=O)c3ccc(F)cc3)n2C)c1 | · | -9.2 | · | · | -29.2
COc1cccc(N2C(=O)CC(NNC(=O)c3cccs3)C2=O)c1 (centres undefined) | -4.8 | 13.1 | -24.7 | 2.1 | 99.8*
C=CCN1C(=O)[C@H](CC(=O)NCc2cccc3ccccc23)[C@@]2(C(=O)OCC)CCCC=C12 | · | -7.5 | · | · | -1.3
Cn1c(=O)c2cc(NC(=O)CCc3ccc(O)cc3)ccc2n1Cc1cccc(C(F)(F)F)c1 | 44.0 | 9.0 | 73.7* | 58.6 | -3.5
C=C1C(=O)[C@]23C[C@H]1CCC2[C@@]1(C)C(C[C@@H]3O)[C@](C)(C(=O)OC)CC[C@@H]1O (some centres undefined) | 43.0 | 27.2 | 47.9 | 40.4 | 63.6*
c1ccc(Nc2nc(NCC3CCCO3)c3ccccc3n2)cc1 (centres undefined) | -0.6 | 36.2 | 16.0 | 14.5 | 6.1
CCOC(=O)N(C)[C@H]1C[C@H]2c3cc(-c4ccccc4C)ccc3CCN2C[C@H]1[C@H](C)O | · | 61.1* | · | · | 24.9
CCn1c(Oc2ccccc2F)nc2c1c(=O)n(C)c(=O)n2C | 68.4* | 11.5 | 26.4 | 59.5 | 59.3*
COc1ccc(NC(=O)c2cc(-c3ccccc3Cl)on2)cc1OC | -20.7 | 0.3 | -9.8 | -27.6 | -14.3
O=C(Nc1ccc(NC(=O)c2ccco2)cc1)c1ccc2c(c1)OCCO2 | 2.8 | 29.3 | -28.2 | -2.8 | 61.3*
Cc1ccc(-n2c(SCc3cccc(F)c3)nnc2-c2cccc(C)c2)cc1 | · | -8.3 | · | · | 22.3
CC(CCN1CCC(C(O)(c2ccccc2)c2ccccc2)CC1)Oc1cc(F)cc(F)c1 (centres undefined) | · | 16.8 | · | · | 2.0
COc1cc(C=NO)nc(-c2ccccn2)c1 | 79.2* | -22.5 | 84.5* | 86.0* | 33.1
COc1ccccc1-c1nnc(Sc2nc([N+](=O)[O-])nn2C)o1 | 64.3* | 12.1 | 75.3* | 73.2* | 64.6*
COc1ccc(-c2noc(C3CCCN(C(=O)Nc4cccc(C)c4)C3)n2)cc1 (centres undefined) | · | -29.6 | · | · | -26.0
CNc1ccc2ncc(-c3ccc(OC)c(OC)c3)n2n1 | 77.7* | -31.3 | 25.6 | 49.2 | 58.6*
O=C(O)C1CCCN1c1nc(-c2ccc(Cl)c(Cl)c2)cc(C(F)(F)F)n1 (centres undefined) | 53.4 | 26.0 | 91.9* | 72.4* | -15.5
CCOc1ccc(C2C=C(c3ccc(F)cc3)Nc3ncnn32)cc1 (centres undefined) | -43.5 | -30.7 | -63.1 | -64.5 | -52.4
O=C(Nc1cccc(S(=O)(=O)N2CCCCC2)c1)C1CCN(C(=O)c2ccc(Cl)cc2)CC1 | -2.4 | 15.2 | 17.2 | -4.2 | -1.3
CCCC[C@H]1C2CC(OC(=O)Nc3ccc(Cl)cc3)C(C2)[C@H]2CCCCN21 (some centres undefined) | · | -6.8 | · | · | 16.8
O=C(NCc1ccccc1)N1CCC(c2nc3ccc(Cl)cc3[nH]2)CC1 | · | -117.3 | · | · | -24.9
